# Source: PubChem (several laboratories)
# A selection: hits, their analogues and other compounds. The true share with any hit is near 32%.
# CYP2C19 act: activators of human cytochrome P450 2C19. 96,000 tested, under 10 active. recombinant CYP2C19, luciferin-H EGE luminescence; active compounds read high; 0 = fully inhibited enzyme, 1 = untreated enzyme. activation factor at 5 µM. AID 1025;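 active = activation factor of at least 2 at 5 µM in the primary screen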;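 note: 0 = wells with 2.5 mM tranylcypromine and 1 = vehicle-only wells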
# CYP2C9 act: activators of human CYP2C9 | P11712 | recombinant CYP2C9, luciferin-H conversion, luminescence; active compounds read high; factor 1 = untreated enzyme, 0 = blocked | activation factor at 5 µM | 96,000 compounds, 1.4% hits | AID 1024;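 active = activation factor of 2 or more for CYP2C9 at a 5 µM dose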;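 note: 0 = sulfaphenazole-blocked wells and 1 = vehicle-only wells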
# Target sequence (P11712 whole entry, looked up): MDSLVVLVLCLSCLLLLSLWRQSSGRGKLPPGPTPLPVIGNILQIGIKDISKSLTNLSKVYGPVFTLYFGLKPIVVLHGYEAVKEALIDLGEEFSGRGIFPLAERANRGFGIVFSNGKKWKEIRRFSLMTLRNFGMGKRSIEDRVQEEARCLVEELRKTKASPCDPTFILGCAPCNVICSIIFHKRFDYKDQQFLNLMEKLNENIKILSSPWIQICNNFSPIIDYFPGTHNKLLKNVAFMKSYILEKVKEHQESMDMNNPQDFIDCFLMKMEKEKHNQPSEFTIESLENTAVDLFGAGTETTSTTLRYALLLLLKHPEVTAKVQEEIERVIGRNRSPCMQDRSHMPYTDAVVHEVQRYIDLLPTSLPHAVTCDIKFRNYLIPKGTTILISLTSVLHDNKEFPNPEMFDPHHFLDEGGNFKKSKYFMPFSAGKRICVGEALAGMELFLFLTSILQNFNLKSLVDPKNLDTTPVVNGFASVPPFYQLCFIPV
# CYP2C9 inhib: human CYP2C9 inhibition; CYP2C9 Supersomes, luciferin-H conversion, luminescence; inhibition, % at 5 µM; 96,000 compounds, 20% hits;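 active = blocking of liver enzyme CYP2C9 beyond about 50% at 5 µM, limit read from the data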
# CYP2C19 inh: human CYP2C19 inhibition | 96,000 compounds, 21% hits | CYP2C19 Supersomes, luciferin-H EGE luminescence, 30 min | P33261 | inhibition, % at 5 µM;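 active = CYP2C19 inhibition above a set limit at 5 µM in the primary screen, cut at about 50% in these data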;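 note: plate controls were negative control wells for no effect and 2.5 mM tranylcypromine positive control for full effect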
# PostGolgi yeast: growth inhibition of a yeast mutant, post-Golgi transport screen | post-Golgi transport phenotypic cell assay | inhibition, % at 10 µM | 98,000 compounds, 0.9% hits | AID 739;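 note: yeast cells grown in 1536-well plates; yeast grown about 18 h at 30C before absorbance read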
# PostGolgi ctrl: inhibits growth of the yeast control strain; AID 738; 98,000 compounds, 5% hits; efflux-deficient yeast background strain, growth absorbance A615, 16 h; inhibition, % at 10 µM
# Numbers without * were called inactive; . = not tested or not shown. Cut-off read from the data, not from the text of the source, unless noted: active = inhibition above about 30%; inactive = the rest.
SMILES,CYP2C19 act,CYP2C9 act,CYP2C9 inhib,CYP2C19 inh,PostGolgi yeast,PostGolgi ctrl
Cc1ccccc1NC(=S)C1=C(O)c2sccc2N(C)S1(=O)=O,1,0.3,72.3*,1.8,0.8,4.4
O=C(COc1ccccc1Br)NCc1ccco1,0.8,1,1.3,23.3,-6.6,5.7
O=C(COc1cccc2cccnc12)N/N=C1\SCC(=O)N1Cc1ccccc1,0.9,0.9,6.7,14.0,-8.3,8.4
COc1ccc(C2C3=C(CC(C)(C)CC3=O)Oc3ncn(CCCn4ccnc4)c(=N)c32)cc1 (stereo unspecified),0.6,0.2,77.7*,44.2,8.1,0.8
N/C(=N/O)c1nc(N2CCCCC2)nc(N2CCCCC2)n1,.,.,.,.,0.5,-4.7
O=C(CCCN1C(=O)C2CCCCN2C1=O)N1CCN(c2ccc([N+](=O)[O-])cc2)CC1 (stereo unspecified),1,1,0.1,-1.6,-3.4,24.9
Cc1nc2ccc(-c3ccccc3)cc2o1,0.9,1,1.1,8.9,-0.5,-5.4
CCOC(=O)Cn1c(N2CCOCC2)nc2c1c(=O)[nH]c(=O)n2C,1,1.1,-6.6,4.1,-3.4,9.5
CCCOc1ccc(Cc2nn[nH]n2)cc1,0.5,0.7,25.3,50.9*,-0.5,14.4
COc1cccc(CN(C)C(=O)c2ccc3nccnc3c2)c1,0.2,0.9,11.6,78.2*,-1.5,-5.9
CC(=O)c1ccc(NC(=O)Oc2ccccc2)cc1,0.5,0.6,39.4,54.1*,-7.4,0.1
CCc1ccc(N2CC(C(=O)Nc3nccs3)CC2=O)cc1 (stereo unspecified),1,0.5,45.2,1.9,3.2,7.7
O=C1Nc2ccc(NS(=O)(=O)c3cccs3)c3cccc1c23,0.1,0.1,88.6*,89.4*,-2.9,-4.7
Cc1ccc2nc3c(cc2c1)c(NC(=O)c1cccnc1)nn3C,0.6,0.4,58.2*,39.8,-10.4,1.3
N#CC(C(=O)OC1CCCCC1)c1nc2ccccc2nc1N1CCOCC1 (stereo unspecified),0.9,0.9,9.5,6.5,-0.3,40.4*
CCCn1c(SCC(=O)c2cc(C)ccc2C)n[nH]c1=O,0.9,0.9,12.6,9.5,-3.2,2.8
CCOc1ccc(OCCCCNCCN)cc1,0.9,1,4.5,5.6,6.7,7.6
O=C(CSc1nnc(COc2cccc3cccnc23)o1)N1CCc2ccccc21,0.9,0.9,6.2,5.1,0.0,12.9
CC1CCCN(C(=O)c2ccc3c(c2NCCO)C(=O)c2ccccc2C3=O)C1 (stereo unspecified),0.4,0.6,35.4,58.9*,12.3,3.9
C=CCNC(=O)c1onc(CSc2cccc(C)c2)c1C(=O)O,0.9,0.3,65.4*,12.5,-5.7,22.2
Cc1cccc(OCCSCc2nc3ccccc3[nH]2)c1,0.3,0.4,61.4*,72.2*,2.2,23.2
COc1cccc(OCc2nnc(SCC(=O)NCc3ccco3)n2C)c1,1,1,-4.2,-0.2,2.8,21.3
O=C(CCn1nnc2ccccc21)Nc1nnc(-c2ccccc2F)s1,0.8,0.4,55.6*,20.4,-2.7,23.1
COC(=O)c1sc(OC)cc1OCc1ccc(C)cc1,0.5,1.1,-9.6,52.6*,-4.7,10.1
COc1ccc(CNC(=O)C2=C(C)C(=O)OC23CCC(C)CC3)cc1 (stereo unspecified),0.5,0.7,25.4,54.8*,0.8,-1.1
SMILES,CYP2C19 act,CYP2C9 act,CYP2C9 inhib,CYP2C19 inh,PostGolgi yeast,PostGolgi ctrl
O=C(CSc1nncs1)N1c2ccccc2Sc2ccccc21,0.4,0.6,37.0,62.4*,1.1,28.0
Cc1cc(=O)[nH]c(SCC(=O)c2c(N)n(C)c(=O)n(C)c2=O)n1,1.2,1.1,-6.8,-19.2,-7.2,3.1
Cc1nnc(NC(=O)c2c(F)cccc2F)s1,1,0.9,9.5,3.2,-4.6,-2.4
CCOc1ccc(C(=O)NCC(C)C)cc1,1.1,1.2,-19.9,-13.3,-0.5,0.9
CC(NC(=O)C1CCN(c2nnc(-n3cccc3)s2)CC1)C12CC3CC(CC(C3)C1)C2 (stereo unspecified),0.9,0.9,9.0,14.2,-5.0,17.9
CCOC(=O)c1ccc2[nH]c3c(c2c1)CCCCC3=O,.,.,.,.,-3.3,13.5
